Experimental data as given in PubChem BioAssay (Tox21).
Values joined by “and” are separate entries in the source; they are usually repeats but may differ in a detail not shown here. Equal values may be shown once. Inconclusive results are not listed. Active and inactive are the calls of the source. Unless noted, calls follow the shape of the dose curve; as a rule, active = well fitted curve in the direction sought with a large enough effect in the repeat runs; inconclusive = weak or mixed curves; inactive = no such curve, though single readings can be large; an effect the other way counts as inactive or inconclusive.

Experiments:
[1] = qHTS assay to identify small molecule antagonists of the peroxisome proliferator-activated receptor delta (PPARd) signaling pathway - cell viability counter screen (AID 743213); also: nearly all actives have a fitted effect of over 50% in size; also: potency is read from the fitted curve at half-maximal effect
Method in brief: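 In this counter screen, HEK293H cells carrying a UAS-beta-lactamase reporter are co-treated with test compounds and 300 nM L165041 (final) for 17 h at 37 C; cell viability is quantified by CellTiter-Glo luminescence.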

[2] = target: Peroxisome proliferator-activated receptor delta (Homo sapiens) (UniProt Q03181); assay: qHTS assay to identify small molecule antagonists of the peroxisome proliferator-activated receptor delta (PPARd) signaling pathway (AID 743215; active = well fitted inhibition curve with a large enough effect in the signal ratio in the repeat runs, not every such curve was filed as active; the % refers to the signal ratio;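 also: cells stimulated with agonist L165041 at 300 nM final during compound exposure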; also: potency is read from the fitted curve at half-maximal effect)
Peroxisome proliferator-activated receptor delta (Homo sapiens), sequence (Q03181 whole entry, looked up): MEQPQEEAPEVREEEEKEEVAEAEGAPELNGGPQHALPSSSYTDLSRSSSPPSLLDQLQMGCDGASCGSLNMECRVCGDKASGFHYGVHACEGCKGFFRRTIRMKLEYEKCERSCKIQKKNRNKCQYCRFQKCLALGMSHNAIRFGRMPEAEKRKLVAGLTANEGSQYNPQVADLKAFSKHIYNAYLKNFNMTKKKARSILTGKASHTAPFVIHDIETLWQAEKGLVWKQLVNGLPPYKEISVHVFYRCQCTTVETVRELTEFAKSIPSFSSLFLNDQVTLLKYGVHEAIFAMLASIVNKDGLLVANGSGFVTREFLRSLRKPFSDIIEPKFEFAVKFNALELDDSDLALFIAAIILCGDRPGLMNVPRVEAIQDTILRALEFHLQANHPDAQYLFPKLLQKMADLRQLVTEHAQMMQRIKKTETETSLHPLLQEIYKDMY
Method in brief: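 Here, a reporter line (HEK293H, beta-lactamase under a UAS) measures PPARd signaling. Compounds are tested against agonist L165041 at 300 nM final concentration over 17 h at 37 C, with fluorescence read after substrate.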

[3] = qHTS assay to identify small molecule agonists of the farnesoid-X-receptor (FXR) signaling pathway - cell viability counter screen (AID 743218); also: nearly all actives have a fitted effect of over 45% in size; also: potency is read from the fitted curve at half-maximal effect
Method in brief: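 Quantitative HTS counter screen measuring ATP-based viability via CellTiter-Glo luminescence in HEK 293T cells carrying a UAS-driven beta-lactamase reporter, after 16 h compound exposure at 37 C.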

[4] = target: Bile acid receptor (Homo sapiens) (UniProt Q96RI1); assay: qHTS assay to identify small molecule agonists of the farnesoid-X-receptor (FXR) signaling pathway (AID 743220; active = well fitted activation curve with a large enough effect in the signal ratio in the repeat runs, not every such curve was filed as active; the % refers to the signal ratio)
Bile acid receptor (Homo sapiens), sequence (Q96RI1 whole entry, looked up): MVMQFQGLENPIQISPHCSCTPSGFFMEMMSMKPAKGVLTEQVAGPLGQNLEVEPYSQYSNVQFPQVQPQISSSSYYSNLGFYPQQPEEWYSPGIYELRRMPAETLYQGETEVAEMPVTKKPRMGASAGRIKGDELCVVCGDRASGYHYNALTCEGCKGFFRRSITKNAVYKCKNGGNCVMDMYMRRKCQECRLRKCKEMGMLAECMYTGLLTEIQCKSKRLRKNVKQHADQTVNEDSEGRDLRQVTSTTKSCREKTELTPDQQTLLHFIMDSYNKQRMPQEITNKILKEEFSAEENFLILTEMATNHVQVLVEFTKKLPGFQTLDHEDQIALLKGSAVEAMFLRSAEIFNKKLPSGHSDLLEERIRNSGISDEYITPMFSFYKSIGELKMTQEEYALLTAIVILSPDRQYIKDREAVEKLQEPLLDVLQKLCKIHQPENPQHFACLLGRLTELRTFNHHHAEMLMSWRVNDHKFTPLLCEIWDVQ
Method in brief: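 FXR-UAS-bla HEK 293T cells carrying a UAS-driven beta-lactamase reporter were plated for 5 h at 37C/5% CO2, then exposed to DMSO-dissolved Tox21 10K compounds for 16 h at 37C. A LiveBLAzer B/G FRET substrate was loaded for 2 h at room temperature before fluorescence reading.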

[5] = qHTS assay to identify small molecule antagonists of the farnesoid-X-receptor (FXR) signaling pathway - cell viability counter screen (AID 743221; active = well fitted cell-killing curve with a large enough effect in the repeat runs, not every such curve was filed as active; also: nearly all actives have a fitted effect of over 50% in size; also: potency is read from the fitted curve at half-maximal effect)
Method in brief: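 FXR-UAS-bla HEK 293T cells were treated with test compounds plus chenodeoxycholic acid (50 uM final) for 16 h at 37 C. Cell viability in the same wells was then read as CellTiter-Glo luminescence after 30 min at room temperature.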

[6] = qHTS assay to identify small molecule agonists of the vitamin D receptor (VDR) signaling pathway - cell viability counter screen (AID 743224); also: nearly all actives have a fitted effect of over 50% in size; also: potency is read from the fitted curve at half-maximal effect
Method in brief: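 CellTiter-Glo viability readout on VDR-bla cells, measured after 16 h of compound treatment at 37C in the same wells.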

[7] = target: Bile acid receptor (Homo sapiens) (UniProt Q96RI1); assay: qHTS assay to identify small molecule antagonists of the farnesoid-X-receptor (FXR) signaling pathway (AID 743217; active = well fitted inhibition curve with a large enough effect in the signal ratio in the repeat runs, not every such curve was filed as active; the % refers to the signal ratio; also: potency is read from the fitted curve at half-maximal effect)
Method in brief: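 Test compounds are pin-transferred onto FXR-bla HEK 293T cells, then chenodeoxycholic acid is added at 50 uM final. After 16 h at 37 °C, LiveBLAzer B/G substrate is applied for 2 h at room temperature and fluorescence read.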

[8] = target: Vitamin D3 receptor (Homo sapiens) (UniProt P11473); assay: qHTS assay to identify small molecule agonists of the vitamin D receptor (VDR) signaling pathway (AID 743222; calls by dose curve)
Vitamin D3 receptor (Homo sapiens), sequence (P11473 whole entry, looked up): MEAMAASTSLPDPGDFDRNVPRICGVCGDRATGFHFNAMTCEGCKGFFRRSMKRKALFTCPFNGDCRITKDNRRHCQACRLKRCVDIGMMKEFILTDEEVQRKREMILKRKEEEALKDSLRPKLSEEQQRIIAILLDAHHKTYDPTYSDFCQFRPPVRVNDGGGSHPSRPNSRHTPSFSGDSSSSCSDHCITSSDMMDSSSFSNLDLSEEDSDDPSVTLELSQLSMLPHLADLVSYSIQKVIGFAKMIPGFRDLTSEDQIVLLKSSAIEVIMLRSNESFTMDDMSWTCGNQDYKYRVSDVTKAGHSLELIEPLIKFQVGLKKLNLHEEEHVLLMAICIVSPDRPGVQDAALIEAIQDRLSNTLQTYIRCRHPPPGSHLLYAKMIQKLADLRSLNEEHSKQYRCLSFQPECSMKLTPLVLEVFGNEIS
Method in brief: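 Tox21 cell reporter format: VDR-bla line, 16 h compound exposure in 5% CO2 at 37C, then fluorescence intensity after 2 h with LiveBLAzer B/G FRET substrate.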

[9] = target: Vitamin D3 receptor (Homo sapiens) (UniProt P11473); assay: qHTS assay to identify small molecule antagonists of the vitamin D receptor (VDR) signaling pathway (AID 743223; active = well fitted inhibition curve with a large enough effect in the signal ratio in the repeat runs, not every such curve was filed as active; the % refers to the signal ratio; also: potency is read from the fitted curve at half-maximal effect)
Method in brief: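 VDR-bla cells were plated, incubated 4 h at 37C, then given compound and 1alpha,25-dihydroxyvitamin D3 (3 nM final). After 16 h at 37C, LiveBLAzer B/G FRET substrate was added for 2 h at room temperature and fluorescence read.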

Measured: Potency

CC(=O)/C=C/c1ccc2c(c1)OCO2
inactive: [1] | [3] | [4] | [5] | [6]
active: [2] 43.9 µM

C=CC(=O)OCC(COC(=O)C=C)(COC(=O)C=C)COC(=O)C=C
active: [1] 12.3 µM | [3] 7.76 µM | [5] 21.9 µM | [6] 7.76 µM

O=[N+]([O-])O.O=[N+]([O-])O.[Cd]
active: [1] 5.49 µM | [3] 12.3 µM | [5] 6.16 µM | [6] 1.74 µM

COc1cc(N)c(Cl)cc1C(=O)NC1CN2CCC1CC2 (configuration not stated)
inactive: [1] | [3] | [5] | [6]

CC(=O)O[C@H]1CC[C@@]2(C)C(=CC[C@@H]3[C@@H]2CC[C@]2(C)C(=O)CC[C@@H]32)C1
inactive: [1] | [7] | [3] | [5]

C[C@H]1O[C@@H](O[C@H]2[C@@H](O)C[C@H](O[C@H]3[C@@H](O)C[C@H](O[C@H]4CC[C@@]5(C)[C@H](CC[C@@H]6[C@@H]5CC[C@]5(C)[C@@H](C7=CC(=O)OC7)CC[C@]65O)C4)O[C@@H]3C)O[C@@H]2C)C[C@H](O)[C@@H]1O
active: [1] 19.6 nM and 84.1 nM | [3] 0.0311 µM | [5] 0.0139 µM
inactive: [4]

O=C(CBr)c1ccc(O)cc1
inactive: [1] | [7] | [3] | [5] | [8]

CCOC(=O)CC(=O)CCl
inactive: [1] | [3] | [5] | [8]

N#C/C=C/C#N
active: [3] 51.3 µM
inactive: [1] | [2] | [5] | [9] | [6]

O=C(NC(=O)c1c(F)cccc1F)Nc1cc(Cl)c(OC(F)(F)C(F)F)c(Cl)c1
inactive: [1] | [2] | [3] | [5] | [6]

O=[N+]([O-])c1cc(C(F)(F)F)c(Cl)c([N+](=O)[O-])c1Cl
active: [1] 7.76 µM | [3] 7.76 µM | [5] 38.9 µM | [6] 12.3 µM

CC1(c2ccc(Oc3ccccc3)cc2)OC(=O)N(Nc2ccccc2)C1=O (configuration not stated)
inactive: [4]
active: [1] 43.9 µM | [2] 24.7 µM | [3] 39.1 µM | [6] 17.5 µM

O=C(Nc1ccc2[nH]ccc2c1)c1cc2cc(F)ccc2n1Cc1cccc(F)c1
active: [1] 43.6 µM | [7] 54.9 µM | [3] 49 µM | [9] 43.6 µM | [6] 43.6 µM
inactive: [4] | [8]

ClC1=C(Cl)C2(Cl)C3C(Cl)C(Cl)CC3C1(Cl)C2(Cl)Cl (configuration not stated)
inactive: [8]
active: [1] 49 µM | [3] 48.8 µM and 54.9 µM | [5] 61.6 µM | [6] 24.5 µM and 17.4 µM

N#CNC#N
not listed: [2]
inactive: all other assays above

CC(=O)[O-].CC(=O)[O-].O.O.[Cd+2]
active: [1] 19.2 µM | [3] 1.53 µM | [5] 1.21 µM | [6] 1.21 µM

Cc1c(Cl)c(=O)oc2cc(OP(=O)(OCCCl)OCCCl)ccc12
inactive: [1] | [3] | [5] | [6]

ClC(Cl)=C(Cl)Cl
not listed: [2] | [3]
inactive: all other assays above

CC(=O)[O-].CC(=O)[O-].[Hg+2]
active: [1] 3.47 µM | [3] 1.1 µM | [5] 3.09 µM

CC(=O)[O-].[Tl+]
inactive: [1] | [3] | [5] | [6]

N#CSCSC#N
inactive: [3] | [4] | [8]
active: [1] 44.6 µM and 48.5 µM

FC(Cl)(Cl)Cl
not listed: [2] | [9]
inactive: all other assays above

Nc1ccccc1C(=O)Oc1ccc2ccccc2c1
not listed: [2] | [8]
inactive: all other assays above

O=C(CCl)C(Cl)Cl
active: [2] 49.4 µM | [5] 49.4 µM

Oc1ccc(C2(c3ccc(O)cc3)c3ccccc3-c3ccccc32)cc1
active: [2] 11 µM | [3] 54.9 µM
inactive: [8]

O=C(O)c1cc[c]([Hg][Cl])cc1
active: [3] 27.5 µM | [6] 24.5 µM
inactive: [2] | [5] | [8]

S=C(SSC(=S)N1CCCCC1)N1CCCCC1
active: [1] 0.168 µM | [5] 0.211 µM | [6] 0.168 µM

CCN
inactive: [3] | [5]

Oc1ccc(C(=C(Cl)Cl)c2ccc(O)cc2)cc1
inactive: [4] | [5]
active: [2] 19.5 µM | [6] 48.9 µM

CC(=O)Nc1ccc2c(c1)Cc1ccccc1-2
inactive: [2] | [3] | [5]

CC1(C)CN=C(NN=C(/C=C/c2ccc(C(F)(F)F)cc2)/C=C/c2ccc(C(F)(F)F)cc2)NC1
active: [7] 19.5 µM | [3] 11 µM | [5] 15.5 µM | [9] 13.8 µM | [6] 6.92 µM
